# Measurements taken from PubChem BioAssay (Tox21).
# Inconclusive results are not listed. Calls of active or inactive are those of the source. Calls come from the whole dose curve; as a rule, active = well fitted activation curve with a large enough effect in the signal ratio in the repeat runs, with a control signal flat (not every such curve was filed as active); inconclusive = weak or mixed curves, or effect the other way; inactive = no such curve, though single readings can be large or run the other way; the % refers to the signal ratio.
# Biological target: Androgen receptor (Homo sapiens) (UniProt P10275)
# Sequence (P10275 whole entry, looked up): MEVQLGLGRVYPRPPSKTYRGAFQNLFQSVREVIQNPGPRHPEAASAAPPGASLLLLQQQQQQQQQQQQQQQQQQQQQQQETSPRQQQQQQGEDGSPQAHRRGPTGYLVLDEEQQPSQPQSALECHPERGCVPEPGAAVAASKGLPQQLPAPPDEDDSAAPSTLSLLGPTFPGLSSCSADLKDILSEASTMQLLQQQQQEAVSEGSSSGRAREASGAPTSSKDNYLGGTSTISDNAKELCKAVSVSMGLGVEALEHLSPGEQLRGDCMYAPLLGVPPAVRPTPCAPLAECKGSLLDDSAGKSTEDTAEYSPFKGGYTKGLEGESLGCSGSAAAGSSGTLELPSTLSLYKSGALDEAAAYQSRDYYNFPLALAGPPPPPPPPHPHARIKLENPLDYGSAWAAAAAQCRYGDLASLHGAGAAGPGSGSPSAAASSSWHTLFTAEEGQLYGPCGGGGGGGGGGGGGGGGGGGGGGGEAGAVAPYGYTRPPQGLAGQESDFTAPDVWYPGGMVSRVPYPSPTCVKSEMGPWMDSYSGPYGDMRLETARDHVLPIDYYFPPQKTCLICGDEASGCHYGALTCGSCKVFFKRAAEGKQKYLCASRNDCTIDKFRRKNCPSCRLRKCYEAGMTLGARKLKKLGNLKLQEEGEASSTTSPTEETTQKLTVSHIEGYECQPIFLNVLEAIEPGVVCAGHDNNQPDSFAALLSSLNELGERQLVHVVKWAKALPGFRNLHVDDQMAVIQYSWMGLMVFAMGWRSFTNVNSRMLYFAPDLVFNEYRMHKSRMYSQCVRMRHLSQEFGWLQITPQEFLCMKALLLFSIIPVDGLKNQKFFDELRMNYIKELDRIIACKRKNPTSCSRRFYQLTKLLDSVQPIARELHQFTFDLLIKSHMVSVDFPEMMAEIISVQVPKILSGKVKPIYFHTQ
# Assay: qHTS assay to identify small molecule agonists of the androgen receptor (AR) signaling pathway (AID 743036)
# Conditions: HEK293 AR-UAS-bla GripTite, beta-lactamase FRET ratio, 16 h; series mostly up to 62.4 µM; activation: at the top concentration
# Description: U.S. Tox21 Program National Center for Advancing Translational Sciences [NCATS] NIH Chemical Genomics Center [NCGC] U.S. Environmental Protection Agency [EPA] National Institutes of Environmental Health Sciences [NIEHS] National Toxicology Program [NTP] U.S. Food and Drug Administration [FDA] Tox21 Assay Overview: Androgen receptor (AR), a nuclear hormone receptor, plays a critical role in AR-dependent prostate cancer and other androgen related diseases. Endocrine disrupting chemicals (EDCs) and their interactions with steroid hormone receptors like AR may cause disruption of normal endocrine function as well as interfere with metabolic homeostasis, reproduction, developmental and behavioral functions. To identify the compounds that activate AR signaling, GeneBLAzer AR-UAS-bla-GripTite cell line (Invitrogen, Carlsbad, CA, USA) containing a beta-lactamase reporter gene under the control of an Upstream Activator Sequence (UAS) stably integrated into HEK293 cells was used to screen the Tox21 10K compound library.
# Tox21 Assay Protocol Summary: AR-bla cells were dispensed at 2,000 cells/6 uL/well of assay medium into black wall/clear-bottom 1536-well plates using a Multidrop Combi (ThermoFisher Scientific, Waltham, MA) dispenser. After the assay plates were incubated at 37C and 5% CO2 for 4 h, 23 nL of compounds dissolved in DMSO, positive controls or DMSO only was transferred to the assay plate by a Pintool station (Kalypsys, San Diego, CA). The plates were incubated at 37C and 5% CO2 for 16 h. Then 1 uL of LiveBLAzerTM B/G FRET substrate was added using a Bioraptr Flying Reagent Dispenser (FRD) workstation (Beckman Coulter, Indianapolis, IN, USA). The plates were incubated at room temperature for 2 h, and fluorescence intensity was measured by an Envision plate reader (PerkinElmer, Shelton, CT).
# % is set by controls: 0 for no effect and ±100 for the full control effect; potency is the fitted concentration of half-maximal effect.
Compound,activation,Potency
COc1ccc(/C(=C/C(=O)N2CCOCC2)c2ccc(Cl)cc2)cc1OC,2.48% (inactive),–
O=c1oc2ccccc2c(O)c1Cc1c(O)c2ccccc2oc1=O,-1.93% [at 29.2 µM] (inactive),–
ClC1=C(Cl)C2(Cl)C3C(Cl)C(Cl)CC3C1(Cl)C2(Cl)Cl (stereo not given),14% (inactive),–
CC(C)(C)OO,-0.844% (inactive),–
O=C1c2ccccc2C(=O)C1C(=O)C(c1ccccc1)c1ccc(Cl)cc1 (stereo not given),3.74% (inactive),–
CC[C@H]1C[C@@H]2C[C@H]3c4[nH]c5ccc(OC)cc5c4CCN(C2)[C@@H]13,-3.94% (inactive),–
Oc1c(Br)c(Br)c(Br)c(Br)c1Br,-11.6% [at 79.1 µM] (inactive),–
Nc1ccccc1C(=O)Oc1ccc2ccccc2c1,-9.04% (inactive),–
C[C@]12Cc3nonc3C[C@@H]1CC[C@@H]1[C@@H]2CC[C@@]2(C)[C@H]1CC[C@]2(C)O,–,0.0038 µM (active)
CN(C)CCc1c[nH]c2ccc(O)cc12,-0.554% (inactive),–
CNC(C)Cc1ccc2c(c1)OCO2 (stereo not given),4.69% [at 79.1 µM] (inactive),–
CCCCCCCCc1ccc(O)cc1,15.3% [at 79.1 µM] (inactive),–
O=C(CCl)Nc1ccccc1,12.2% (inactive),–
CCCSP(=O)(OCC)SCCC,17% [at 79.1 µM] (inactive),–
CCN(CC)c1c([N+](=O)[O-])cc(C(F)(F)F)c(N)c1[N+](=O)[O-],16.3% (inactive),–
CCC(C)(C)C(=O)OC1=C(c2ccc(Cl)cc2Cl)C(=O)OC12CCCCC2,15.4% (inactive),–
CCOc1cc(C(C)(C)C)ccc1C1COC(c2c(F)cccc2F)=N1 (stereo not given),2.74% (inactive),–
COc1cccc(C(=O)CCN[C@@H](C)[C@H](O)c2ccccc2)c1,5.88% (inactive),–
CC(=O)O[C@H]1CC[C@@]2(C)C(=CC[C@@H]3[C@@H]2CC[C@]2(C)C(=O)CC[C@@H]32)C1,–,inactive
FC(Cl)(Cl)Cl,–,12.3 µM (active)
